# Compounds with a hit are over-represented: about 17% of the library has one in this group of screens.
# HT1080 IDH1KD tx: toxicity to HT-1080 IDH1 knockdown cells (counter line); HT-1080 IDH1 knockdown viability, ATP luminescence, 48 h; Potency, µM (doses to about 46.1 µM), without a hit: at the highest dose activity, negative = toxicity, usual class: cytotoxic; hit rate 2% among 360,000;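 also: 0% = DMSO wells and -100% = cell-free medium wells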
#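 Assay cells: HT-1080 with IDH1 knockdown, 750 per well, RPMI/5% FBS. Exposure: 48 h at 37 °C following 2 h pre-incubation. Read: CellTiter-Glo luminescence; fitted concentration-response, curve class assigned.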
# DT40 TDP1 no CPT: qHTS for Inhibitors of human tyrosyl-DNA phosphodiesterase 1 (TDP1): qHTS in cells in absence of CPT; hit rate 15% among 420,000; Potency, µM (doses to about 46.2 µM), without a hit: at the highest dose activity change, negative = growth inhibition, most hits filed as inhibitors; DT40 Tdp1-/- hTDP1 cells, no CPT, ATP luminescence, 48 h; AID 686978, 2013; also: % is scaled to controls: 0 for no effect and ±100 for the full control effect; nearly all actives have a fitted effect of over 55% in size
#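 Readout: luminescence from CellTiter-Glo after 30 min in the dark at RT. Cells: DT40 Tdp1-/- with stable hTDP1, 400/well. Exposure: compounds alone, ≥48 hr, 37 °C.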
# TDP1 cell CPT: growth inhibition of DT40 Tdp1-/-;hTDP1 cells with camptothecin (screen for TDP1 inhibitors); AID 686979; Potency, µM (titrated, usually from 46.2 µM), inactives show at the highest dose activity change, negative = growth inhibition, most hits filed as inhibitors; chicken DT40 Tdp1-/-;hTDP1 cells + 20 nM CPT, ATP luminescence, 48 h; hit rate 12% among 420,000; also: % is scaled to controls: 0 for no effect and ±100 for the full control effect; nearly all actives have a fitted effect of over 55% in size
#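 Chicken DT40 Tdp1-/- cells complemented with human TDP1, 400 cells/well, exposed to compounds plus 20 nM camptothecin for at least 48 h at 37 C; viability read as ATP content by CellTiter-Glo luminescence.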
# HT1080-NT tox: kills 2HG-producing HT-1080-NT fibrosarcoma cells; HT-1080-NT fibrosarcoma viability, CellTiter-Glo ATP luminescence, 48 h; hit rate 1.6% among 360,000; Potency, µM (titrated, usually from 46.1 µM), inactives show at the top dose activity, negative = less viability, actives largely listed as cytotoxic;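 also: NT is the 2HG producing partner of a matched IDH1 knockdown line; 0% = DMSO-treated cells and -100% = media-only wells without cells; nearly all actives have a fitted effect of over 55% in size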
#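 750 cells/well, RPMI + 5% FBS; 2 h settle, compound pin-transfer, 48 h at 37 degrees C. CellTiter-Glo 10 min RT, luminescence. Normalized to DMSO and media-only wells.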
# TGFb inhibitor: inhibitors of TGF-b signaling; AID 588855; hit rate 1.2% among 410,000; HepG2 CAGA-GFP TGF-b/SMAD3 reporter, GFP fluorescence, 18 h; TGF-beta stimulated, 500 pg/mL final; Potency, µM (series often up to 46.1 µM), without a hit: top-dose activity, negative = inhibition, actives largely listed as inhibitors; also: % is scaled to controls: 0 for no effect and ±100 for the full control effect; nearly all actives have a fitted effect of over 65% in size
#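 Cell-based qHTS in HEPG2 carrying a CAGA-GFP Smad reporter; compounds added before 500 pg/mL final TGF-beta, 18 h incubation at 37 degrees C, GFP fluorescence quantified per cell by imaging cytometry.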
# HepG2 viability: counter-screen for TGF-b inhibitors: cytotoxicity in HepG2 cells | Potency, µM (titrated, usually from 46.1 µM), inactives show at the highest dose activity change, negative = cytotoxicity, actives largely listed as cytotoxic | hit rate 0.76% among 410,000 | HepG2 CAGA-GFP viability, ATP luminescence, 18 h
#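 HepG2 CAGA-GFP cells (1000/well, DMEM with 1% FBS) received compound, then TGF-beta at 500 pg/mL final, and were incubated 18 hours at 37 degrees C. Viability was read by CellTiter-Glo luminescence. Media-only wells were set as complete cell-killing and DMSO as no toxicity.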
# Numbers without * were called inactive; ? = inconclusive; . = no result given; [ ] = another dose, or the depositor's remark. Calls follow the shape of the dose curve; as a rule, active = well fitted curve in the direction sought with a large enough effect; inconclusive = small, poorly fitted or top-dose-only effect, or another doubt; inactive = no such curve, though single readings can be large; an effect the other way counts as inactive or inconclusive. Potency is read from the fitted curve at half-maximal effect.
SMILES,HT1080 IDH1KD tx,DT40 TDP1 no CPT,TDP1 cell CPT,HT1080-NT tox,TGFb inhibitor,HepG2 viability
O=C(/C=C/c1c(Cl)cccc1Cl)Nc1ccncc1,-0.6%,20.6µM*,?,13.0%,-21.7%,-40.4%
O=C(NCc1ccccn1)c1cnn(-c2nccc(-c3ccccc3F)n2)c1C1CC1,.,-15.3%,-7.0%[9.04 µM],.,.,.
CCn1c(=O)n(CC)c2cc(S(=O)(=O)N3CCc4ccccc43)ccc21,?,18.4µM*,13µM*,10µM*,-2.1%,-35.8%
Cc1ccc(C)c(OCCCC(=O)Nc2ccccc2C(N)=O)c1,-6.7%,16.4µM*,?,-19.6%,4.3%,-12.8%
CCOC(=O)c1c(NC(=O)CSc2nnc(-c3ccccc3)o2)sc(C(C)=O)c1C,6.3%,23.1µM*,16.4µM*,10.0%,0.0%,-1.3%
O=S1(=O)CCC(NC(=S)NC2CCS(=O)(=O)C2)C1 (stereo unspecified),19.7%,-7.0%,34.5%,12.3%,-3.0%,27.4%
CC(Sc1ncnc2sc(-c3ccccc3)cc12)C(=O)NCC1CCCO1 (stereo unspecified),?,23.1µM*,?,-11.1%,4.9%,-15.5%
COc1cccc(Cn2c(NCc3ccco3)nc3c2c(=O)n(C)c(=O)n3C)c1,-23.6%,1.46µM*,1.84µM*,-27.0%,0.0%,-34.6%
CCCn1c2ccccc2c2cnn(CC(=O)NCc3cc(OC)ccc3OC)c(=O)c21,.,?,18.4µM*,.,0.2%,3.3%
Cc1cccc(N2C(=O)CC(Sc3nc(C)cc(C)n3)C2=O)c1 (stereo unspecified),2.7%,?,?,14.4%,-11.1%,-0.9%
O=C(C1=C[C@@H](c2coc3ccccc3c2=O)C[C@@H](OCc2ccc(CO)cc2)O1)N1CCN(Cc2ccc3c(c2)OCO3)CC1,0.4%,14.6µM*,20.6µM*,0.9%,-0.8%,6.9%
S=C(NC1CCCC1)N1CCN(c2ccccn2)CC1,26.0%,?,1.9%,9.9%,1.0%,-2.6%
COc1ccc2oc(=Nc3ccccc3)c(-c3nc4ccccc4[nH]3)cc2c1,-11.6%,?,10.3µM*,-3.9%,111.6%,-7.6%
CSc1ccc(C(=O)C2CCCN(C(=O)c3cc4cc(F)ccc4[nH]3)C2)cc1 (stereo unspecified),-21.8%,18.4µM*,18.4µM*,-6.3%,-9.6%,-21.7%
CCN1C(=NCCCCO)N[C@@H](c2cccc(C(F)(F)F)c2)C(C(=O)OC)=C1C,-9.7%,-19.6%,?,-7.7%,22.7%,-9.6%
Cc1ccc(NC(=O)CC2OC(=O)c3ccccc32)cc1S(=O)(=O)N1CCCCCC1 (stereo unspecified),5.1%,?,?,2.4%,-17.1%,-4.2%
COc1ccccc1N1CCN(C(=O)c2cc3cc(F)ccc3[nH]2)CC1,-9.4%,23.1µM*,?,?,3.9%,-24.3%
CSc1ncccc1C(=O)OCc1cccc([N+](=O)[O-])c1,9.3%,-0.5%,1.1%,7.7%,-4.4%,5.9%
CCCCn1c(=N)n(CC(=O)O)c2ccccc21,15.9%,-5.0%,6.7%,12.2%,0.6%,-10.3%
COc1ccc(Cl)cc1N(C)C(=O)Cn1cnc2sc(C)c(S(=O)(=O)N3CCN(c4ncccn4)CC3)c2c1=O,.,?,-25.0%,.,-5.9%,-18.3%
CCN1CCN(C(=O)c2ccc3c(c2)N(Cc2ccc(Cl)cc2)C(=O)c2ccccc2S3(=O)=O)CC1,.,23.1µM*,?,.,?,-38.7%
CCOc1ccccc1N(C)C(=O)c1cc(S(=O)(=O)NCc2ccc(C)cc2)ccc1F,.,20.6µM*,18.4µM*,.,?,-15.1%
C#CCNC(=O)C[C@@H]1C[C@@]2(C(=O)OCC)CCCC=C2N(CCC2=CCCCC2)C1=O,-5.2%,14.6µM*,13µM*,3.8%,.,.
CCOCCOC(=O)c1[nH]c2c(c1C)C(=O)CC(c1ccc(OC)c(OC)c1)C2 (stereo unspecified),?,13µM*,?,?,0.0%,-6.1%
Cc1cc(C(=O)NCC(c2ccco2)N(C)C)ccc1[N+](=O)[O-] (stereo unspecified),10.8%,4.9%,11.7%,-2.5%,-18.4%,-16.3%
SMILES,HT1080 IDH1KD tx,DT40 TDP1 no CPT,TDP1 cell CPT,HT1080-NT tox,TGFb inhibitor,HepG2 viability
CCc1ccccc1NC(=O)CN(c1ccc(OC)cc1OC)S(=O)(=O)c1ccccc1,-14.4%,?,20.6µM*,-0.2%,-12.6%,-23.7%
Cc1cc(S(=O)(=O)N2CCOCC2)ccc1OCC(=O)NCCN1CCOCC1,14.7%,3.1%,6.1%,17.5%,-24.9%,-30.9%
CCN(CC)C(=O)C1=C(C)N(CCCOC)C(=O)C(CC(=O)NCc2ccco2)C1 (stereo unspecified),3.9%,-2.3%,-1.6%,14.1%,-6.9%,-11.9%
Cc1cc(N2CCOCC2)c(F)cc1C(=O)c1ccccc1,-10.1%,-18.5%,4.9%,-3.8%,-11.6%,6.8%
Cc1nc(/N=C(\N)NC(=O)c2ccccc2)nc2ccccc12,?,?,29.1µM*,?,?,-54.8%
CCOC(=O)c1c(C)[nH]c(C)c1C(=O)COC(=O)/C=C/c1ccco1,2.9%,-18.5%,-11.2%,-11.5%,3.7%,4.8%
CC(=O)NCCNc1nc(-c2ccc3c(c2)OCO3)nc2ccccc12,.,-9.2%,7.9%,.,.,.
Cc1csc2c(=O)[nH]cnc12,7.8%,0.2%,15.9%,1.5%,4.6%,1.6%
O=C(Cc1ccccc1)Nc1ccc(N2CCN(Cc3ccccc3F)CC2)cc1,-22.5%,-12.0%,-24.2%,-12.1%,-10.5%,-13.0%
COc1ccccc1C(=O)NC(C)c1cccc2ccccc12 (stereo unspecified),?,3.66µM*,8.2µM*,?,-17.9%,-24.0%
CO[C@@H]1CN(C)C(=O)c2cc(NC(=O)NC3CCCCC3)ccc2OC[C@@H](C)N(CCc2ccccc2)C[C@H]1C,-11.6%,16.4µM*,23.1µM*,-13.7%,.,.
Nc1nc(N)c(N=O)c(Nc2cccc(Cl)c2)n1,?,10.3µM*,5.8µM*,?,.,.
O=C(NCCO)c1ccc(-c2nnc(Nc3ccc(O)cc3)c3ccccc23)cc1,5.5%,1.6%,1.7%,2.1%,-9.2%,-4.6%
CCN(CC(=O)Nc1ccc(NC(C)=O)cc1)C(=O)CCN1C(=O)C2CC=CCC2C1=O (stereo unspecified),2.4%,5.7%,-1.4%,6.4%,-2.4%,4.6%
CSCCC(C(=O)Nc1c(C)cccc1C)n1c(-c2ccc(-c3ccccc3)cc2)nc2ccccc21 (stereo unspecified),6.0%,?,10.3µM*,8.8%,.,.
